Test in all cases: NCI-60 one-dose screen, 48 h (100 = growth as untreated, 0 = no growth, -100 = all killed)
Settings in all cases: 10 µM unless noted

Test [1] deals with DU-145 prostate.
Test [2] concerns K-562 leukemia.
The subject of test [3] is MALME-3M melanoma.
The subject of test [4] is MDA-MB-231 breast.
The subject of test [5] is RXF 393 renal.
The subject of test [6] is SF-268 CNS.
Test [7] deals with SF-295 CNS.
For test [8], the system named is SF-539 CNS.
The subject of test [9] is UACC-257 melanoma.
Test [10] relates to M14 melanoma.

SMILES strings stand for the structures. About 83,000 compounds went through this panel and 20% of them were active in at least one assay; those are over-represented in the sample as a whole.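 Cells were grown in 96-well plates and exposed to the test compound at a single concentration for 48 hours; results are reported as percent growth, with values below 10 considered active.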 A number with no mark means an inactive call. Calls of active or inactive are those of the source.

Regarding `Cn1cc(-c2cc3nc(-c4c[nH]c5ccccc45)cc(N)n3n2)c2ccccc21`, the growth in [1] was 11.6%; in test [2] it was -7.67% (active); in test [3], -92.8% (active); in test [4], -93.2% (active); in [5], 82.7%; in [6], 77.1%. Besides, the growth in test [7] is -61.2% (active); in test [8], -97.4% (active); in test [9] it was -88.4% (active); in test [10] it was -60.5% (active).
Consider `Cc1ccc(-c2cc(-c3ccccc3)[nH]c(=O)c2C#N)cc1`, for which the growth in test [1] was 97.3%; in [2] it was 74.4%; in test [3], 106%; in test [4] it was 83.8%; in [5], 101%; in [6], 92.9%. In addition, the growth in [7] was 90.4%; in test [8], 81.9%; in [9] it was 101%; in test [10], 111%.
`O=C1CCC(N2C(=O)c3cccc(NCCCCCC(=O)N4CCN(c5ccc6nc7c(nc6c5C(F)(F)F)C(=O)c5ncccc5C7=O)CC4)c3C2=O)C(=O)N1` (stereo unspecified): the growth in test [1] is -88.3% (active); in test [2] it was -0.95% (active); in test [3] it was -99.3% (active); in [4], -46.2% (active); in test [5] it was -72.1% (active); in [6], -29.5% (active). The growth in test [7] is -84.1% (active); in [8], -95.4% (active); in test [9], -98.3% (active); in test [10] it was -87.2% (active).
In the case of `O=C(NC(=S)N1CCN(c2ncnc3c2cnn3-c2ccccc2)CC1)c1ccc(F)cc1`, the growth in test [1] is 86.4%; in [2], 51.3%; in test [3], 78.1%; in [4] it was 84.2%; in test [5], 77%; in test [6], 80.2%. In addition, the growth was 69.3% in test [7], 73.8% in test [8], 89% in [9] and 86.8% in [10].
Regarding `CN(C)c1nc(NCCNS(=O)(=O)c2ccc(C(=O)/C=C/c3ccccc3)cc2)nc(N2CCOCC2)n1`, the growth is 89.6% in test [1]; -15.4% (active) in test [2]; 99.2% in test [3]; 7.26% (active) in [4]; 79% in test [5]; 74.6% in [6]. Further, the growth in test [7] was 75.6%; in [8], 77.1%; in test [9] it was 78.8%; in test [10] it was 84.4%.
Take `COc1cc(/C=C/C(=O)c2cnn(-c3cc(=O)[nH]c4ccc(Cl)cc34)c2C)cc(OC)c1OC`: the growth is -72.8% (active) in test [1]; -12.4% (active) in test [2]; -20.4% (active) in test [3]; -5.1% (active) in [4]; -84.1% (active) in test [5]; -23.8% (active) in [6]. In addition, the growth is -71.5% (active) in test [7], -69.3% (active) in test [8], -33.8% (active) in [9] and -49% (active) in [10].
Consider `Cc1cc(N=C(N)c2ccccc2)ccc1OCCCCCCCCn1ccnc1`, for which the growth in test [2] was 12.4%; in test [3], -77.2% (active); in [6] it was -12.2% (active); in test [9], -2.36% (active); in test [10], -17.5% (active).
In the case of `O=C(c1ccc(Cl)cc1)C1[C@H](c2ccccc2Cl)[C@@H](c2ccccc2)NC12C(=O)Nc1ccc(Cl)cc12` (stereo partly specified), the growth in test [1] was -28.5% (active); in test [2], -45.1% (active); in test [3], -39.5% (active); in [4] it was -96.1% (active); in test [5] it was -93.1% (active); in [6], -36.6% (active). The growth in [7] is -85.9% (active); in test [8] it was -78.4% (active); in [9], -15.5% (active); in test [10] it was -82.9% (active).
Turning to `OC1CCC(Cn2c(C(F)(F)F)cc3c(Cl)ncnc32)CC1` (stereo unspecified), the growth is 10.5% in test [1]; -3.95% (active) in [2]; 79.3% in test [3]; 2.76% (active) in test [4]; 63.1% in test [5]; -36.4% (active) in [6]. Besides, the growth is 75.6% in test [7], 75.6% in [8], 9.12% (active) in [9] and -44.1% (active) in test [10].
As to `COc1ccc(OC)c(Cn2cc(C#N)c(N)c2C(=O)c2ccc(Br)cc2)c1`, the growth in [1] is 79.1%; in test [2], 15.2%; in test [3], 42.6%; in test [4], 60.7%; in test [5], 41.8%; in test [6], 68.5%. The growth in test [7] was 39.1%; in test [8], 47.7%; in test [9], 55.6%; in test [10] it was 33.8%.
In the case of `O=C(N/N=C/c1ccsc1)c1[nH]c2ccc(Br)cc2c1-c1ccccc1`, the growth in test [1] is -26.4% (active); in test [2] it was 4.77% (active); in [3], -72.5% (active); in test [4] it was -69.9% (active); in [5] it was -47.5% (active); in [6], -56.1% (active). Further, the growth in test [7] is -87.5% (active); in test [8], -95.5% (active); in [9], -51.9% (active); in test [10], -73.8% (active).
On to `O=C(O)CC1S/C(=N/N=C/c2nc3ccccc3s2)NC1=O` (stereo unspecified), for which the growth in test [1] is 95.8%; in test [2], 94.1%; in [3], 107%; in test [4] it was 102%; in test [5], 134%; in [6], 85.5%. The growth in test [7] was 104%; in test [8], 98.1%; in [9], 105%; in test [10], 90.4%.
As to `NC(=Nc1ccc(OCCCCCCCCn2cnnn2)cc1)c1ccccc1`, the growth in test [2] is 15.4%; in [3], 46.3%; in test [4] it was 11.8%; in test [6], 38.8%; in [9] it was 49.7%; in test [10] it was 18.1%.
For `N#Cc1ccc(C(=O)CSc2nc3c(c(Nc4ccc(S(N)(=O)=O)cc4)n2)CCC3)cc1`, the growth in test [1] is 51.1%; in [2], 55.2%; in test [3] it was 48.8%; in [4], -14.3% (active); in test [5], -18.1% (active); in test [6] it was 38.3%. In addition, the growth in test [7] was 80.4%; in [8], 16.2%; in [9], 102%; in [10], 78.1%.
Turning to `Cc1nn(-c2ccccc2)c2nc(C)n(CC(=O)N/N=C/c3cccc([N+](=O)[O-])c3)c(=O)c12`, the growth is 105% in test [1]; 91% in test [2]; 99% in [3]; 78.5% in test [4]; 84.2% in test [5]; 96.5% in test [6]. In addition, the growth was 101% in [7], 95.3% in test [8], 101% in test [9] and 107% in test [10].
With `COc1ccc2[nH]c(O)c(N=Nc3nc(-c4ccc(Br)cc4)cs3)c2c1`, the growth was 16% in [1]; 17.9% in test [2]; -36.3% (active) in test [3]; 35.7% in test [4]; -64.2% (active) in test [5]; 30.5% in [6]. Besides, the growth in test [7] was 9.66% (active); in [8] it was -68.4% (active); in test [9], 30.3%; in test [10], 14.4%.
`CN1CCN(C(=O)CCN(C(=O)Oc2cc3c(c4ccccc24)[C@H](CCl)CN3C(=O)c2cc3cc(OCCCN4CCC4)ccc3[nH]2)[C@H]2CCSSC2)CC1`: the growth in test [1] is -84.3% (active); in [2] it was -42.9% (active); in test [3], -86.8% (active); in [4] it was -89.6% (active); in test [5] it was -86.7% (active); in test [6] it was -50.4% (active). The growth in test [7] was -71% (active); in [8] it was -94% (active); in test [9], -77.9% (active); in [10] it was -62.5% (active).

These data come from PubChem BioAssay (NCI).
